Test results reported in PubChem BioAssay (NCI).
The panel holds about 79,000 compounds, 15% with a hit somewhere; the sample as a whole holds those more often. Rule as the data show it: active = growth inhibition above about 70%; inactive = the rest.

Columns and labels:
[1] = NCI Yeast Anticancer Drug Screen. Data for the rad50 strain (AID 155);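 also: 0% = growth of vehicle-only cultures of the same strain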; conditions: S. cerevisiae rad50 strain growth inhibition; at 50.0 µM; hits give high values
Method in brief: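 A DNA repair-deficient yeast mutant serves as the test organism; compound-induced growth inhibition is calculated against vehicle-treated cells.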

[2] = NCI Yeast Anticancer Drug Screen. Data for the mec2-1 strain (AID 157); conditions: S. cerevisiae mec2-1 strain, at 50.0 µM, hits give high values
Method in brief: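 Test agents were screened against the mec2-1 yeast strain, with defined DNA repair or cell cycle alteration. Growth was scored as inhibition against vehicle-only controls.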

[3] = NCI Yeast Anticancer Drug Screen. Data for the sgs1 mgt1 strain (AID 161);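 also: 0% = growth of cultures given vehicle only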; conditions: S. cerevisiae sgs1 mgt1 strain, at 50.0 µM, hits give high values
Method in brief: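 Inhibition of yeast growth, normalised to vehicle-treated controls, is reported for a strain bearing genetic alterations in DNA damage repair.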

[4] = NCI Yeast Anticancer Drug Screen. Data for the cln2 rad14 strain (AID 165);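 also: 0% = growth equal to vehicle treated cultures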; conditions: S. cerevisiae cln2 rad14 strain, at 50.0 µM, hits give high values
Method in brief: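 Growth of compound-exposed yeast (cln2 rad14 genotype) measured and expressed as inhibition relative to vehicle.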

[5] = NCI Yeast Anticancer Drug Screen. Data for the bub3 strain (AID 167); conditions: S. cerevisiae bub3 mutant strain, at 50.0 µM, hits give high values
Method in brief: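 Inhibition values come from growth of compound-treated mutant yeast normalised to vehicle-treated controls.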

[6] = NCI Yeast Anticancer Drug Screen. Data for the mlh1 rad18 strain (AID 175); conditions: S. cerevisiae mlh1 rad18 strain growth inhibition; at 50.0 µM; hits give high values
Method in brief: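 In this whole-cell yeast screen, a strain with altered DNA damage repair is challenged with compound, and its growth is measured against matched vehicle-treated controls.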

Measured: growth inhibition

O=C1c2ccccc2C(=O)c2c1ccc(C1C(=O)c3ccccc3C1=O)c2-c1c(C2C(=O)c3ccccc3C2=O)ccc2c1C(=O)c1ccccc1C2=O
inactive: [1] -18.4% | [2] -16.8% | [3] -35.5% | [4] -17.5% | [5] -33.1% | [6] 4.15%

CCOC(=O)c1cnc(SC)nc1Nc1cccc(C)c1
inactive: [1] -13.4% | [2] -10.4% | [3] -11.9% | [4] -18.1% | [5] 9.1% | [6] -36.1%

CO[C@@H]1[C@@H](OC2OC(C)C(OC3CC(C)(O)C(OC(=O)CC(C)C)C(C)O3)C(N(C)C)C2O)[C@@H](CC=O)C[C@@H](C)C(=O)/C=C/C2O[C@H]2C[C@@H](C)OC(=O)C[C@H]1OC(C)=O (stereo partly specified)
inactive: [1] 4.1% | [2] -22.6% | [3] 4.75% | [4] 8.95% | [5] -14.3% | [6] 17.3%

NCCCc1ccc2oc3ccccc3c2c1
inactive: [1] 23.8% | [2] -14.2% | [3] 13.9% | [4] 15.5% | [5] -22.3% | [6] 24.4%

CCOC(=O)/C=C/c1ccccn1
inactive: [1] -15.3% | [2] -9.5% | [3] -35.5% | [4] 11.9% | [5] -12.8% | [6] -25.6%

CC(C)(O)c1cc(F)ccc1N
inactive: [1] -0.75% | [2] 11.3% | [3] -1.3% | [4] 15.3% | [5] 29.6% | [6] 8.3%

C[C@H]1O[C@@H](C(C)(C)C)OC(=O)[C@@H]1C(OC(=O)c1ccccc1)c1cccc2ccccc12 (stereo partly specified)
inactive: [1] -0.1% | [2] 3.15% | [3] 12.1% | [4] 25.3% | [5] -3.45% | [6] 8%

CN(C)C(=O)NCc1cccnc1
inactive: [1] -21.8% | [2] 10.9% | [3] 0.35% | [4] -78.2% | [5] -3.45% | [6] -10.7%

N#CCCSC(=S)C(C#N)C(=N)c1ccccc1 (stereo unspecified)
inactive: [1] 13.2% | [2] 2.25% | [3] 14.2% | [4] 1.5% | [5] -18.9% | [6] 10.3%

C=C1CCC(OC(C)=O)C2(C)C(OC(C)=O)CC3OC3(C)C2C(OC(C)=O)C2C(C)C(=O)OC2C1Cl (stereo unspecified)
inactive: [1] 3.2% | [2] -20.8% | [3] 1.55% | [4] 6.45% | [5] 3% | [6] 4.8%

Cc1ccc2c(c1)-c1nc3nnnn3nc1C(C)(C)O2
inactive: [1] 21% | [2] 6.8% | [3] 34% | [4] -6.85% | [5] 15.1% | [6] 26.8%

Cc1ccccc1SCC(N)=O
inactive: [1] 6.55% | [2] 9.1% | [3] -0.85% | [4] -12.1% | [5] 5.35% | [6] -0.7%

O=S(=O)(Cl)c1cccc2c(S(=O)(=O)Cl)cccc12
inactive: [1] 7% | [2] 2.15% | [3] 15.4% | [4] -40.5% | [5] -10.4% | [6] 16.2%

NC(=O)c1cc(OCc2ccccc2)nc2nc(Cl)nc(N)c12
inactive: [1] -5.05% | [2] 14.6% | [3] 3.35% | [4] -15.8% | [5] -0.8% | [6] 5.05%

Cc1ccc(S(=O)(=O)N2CCCSCCSCCCN(S(=O)(=O)c3ccc(C)cc3)CC2)cc1
inactive: [1] 8.85% | [2] -10.8% | [3] 4% | [4] -45% | [5] -10.1% | [6] 2.05%

NC(CCCOS(=O)(=O)O)Cc1ccc2ccccc2c1 (stereo unspecified)
inactive: [1] -10.6% | [2] 9.35% | [3] 16.6% | [4] 10.2% | [5] 3.55% | [6] 8.9%

c1csc(-c2nccc3ccccc23)c1
inactive: [1] 1.6% | [2] 2.3% | [3] -19.2% | [4] 2.2% | [5] 7.7% | [6] 10.6%

CC(=O)Oc1ccccc1C1CCCCC1
inactive: [1] -1.7% | [2] -28.6% | [3] -2.5% | [4] 17.2% | [5] -11.9% | [6] 0.9%

CC1(O)CCC(C(C)(C)C)CC1 (stereo unspecified)
inactive: [1] 22.6% | [2] 12.3% | [3] -1.2% | [4] 2.05% | [5] 2.95% | [6] 11.1%

CCSc1ccc(N=[N+]([O-])c2ccc(SCC)c(Cl)c2)cc1Cl
inactive: [1] -5.6% | [2] 10.8% | [3] 1.65% | [4] -17.1% | [5] -4.6% | [6] 9.3%

Cc1ccc(NC(=O)CC2SC(=Nc3cccc(Cl)c3C)NC2=O)cc1 (stereo unspecified)
inactive: [1] 30.9% | [2] 27.9% | [3] 41.5% | [4] 28.7% | [5] 26.1% | [6] 11%

C/C=C\CCCCC
inactive: [1] 13.8% | [2] 9.4% | [3] 15.4% | [4] 24.1% | [5] 34.6% | [6] 10.9%

CCCCN(CCCC)c1ccc(S(=O)(=O)c2ccc(N(CCCC)CCCC)cc2)cc1
inactive: [1] 19.1% | [2] 4.95% | [3] 9.4% | [4] 30.4% | [5] -2.35% | [6] 18.6%

CC(Cc1ccccc1)Nc1ncnc2c1ncn2C1OC(CO)CC1O (stereo unspecified)
inactive: [1] 7.5% | [2] 2.35% | [3] 12.6% | [4] 1.6% | [5] 2.3% | [6] -11.7%

Cc1nc[nH]c(=O)c1N
inactive: [1] 0.55% | [2] -1.75% | [3] 9.2% | [4] 0.9% | [5] 7.75% | [6] -4.85%

Cc1ccc(-c2oc(-c3ccc(C)cc3)c3cc(C)c(C)cc23)cc1
inactive: [1] 4.8% | [2] 13.5% | [3] -6.7% | [4] 8.5% | [5] -8.6% | [6] -4.6%

CCCC(C)(C)O
inactive: [1] 2.15% | [2] 9.15% | [3] 22.1% | [4] -21.3% | [5] 10.4% | [6] -3.65%

O=C(O)C1CC2C3CC(C(=O)O)C(C3)C2C1 (stereo unspecified)
inactive: [1] -15.8% | [2] -24.7% | [3] -5.55% | [4] -1.85% | [5] -10.8% | [6] -13.9%

NNC(=O)N/N=C(\CBr)c1ccc(Cl)cc1
inactive: [1] -2.35% | [2] -0.45% | [3] 6.9% | [4] -47.6% | [5] 3.95% | [6] 4.35%

Cc1ccc(S(=O)(=O)N(N)CCC#N)cc1
inactive: [1] 7.3% | [2] 4.55% | [3] 14.8% | [4] -24.1% | [5] -10.1% | [6] 14.6%

CC(=O)OCC(OC(C)=O)C(OC(C)=O)C(OC(C)=O)C(OC(C)=O)c1cnn(-c2ccccc2)n1 (stereo unspecified)
inactive: [1] 15.9% | [2] -1.85% | [3] 11.6% | [4] 32.1% | [5] 6.05% | [6] -10.6%

Cc1cc(Cl)c(Cl)cc1N
inactive: [1] -11.6% | [2] -7.2% | [3] 5.6% | [4] -9.65% | [5] 12.1% | [6] 12.4%

CCN(CC)CCOC(=O)Cc1ccccc1
inactive: [1] -8.9% | [2] -12.7% | [3] 19.9% | [4] 7.65% | [5] 6.5% | [6] 0.9%

O=C(CSc1nnc(-c2ccccc2NC(=O)C(F)(F)F)c(=O)[nH]1)NC(=O)Nc1ccccc1
inactive: [1] 31.7% | [2] -28.8% | [3] 11.7% | [4] 16.3% | [5] -8.35% | [6] 23.9%

CC(=O)OCC1OC(SC2=NC(=O)/C(=C/c3ccccc3)S2)C(OC(C)=O)C(OC(C)=O)C1OC(C)=O (stereo unspecified)
inactive: [1] 40.2% | [2] 35.4% | [3] 55.4% | [4] 15.8% | [5] -4.1% | [6] 43.8%

CC(=O)C(C)(C)Cc1cc(C(C)(C)CC=O)on1
inactive: [1] -2.25% | [2] -0.8% | [3] -12.4% | [4] 5.35% | [5] 29.1% | [6] 4.95%

O=C(O)/C=C/SCc1ccccc1
inactive: [1] 10.2% | [2] -13.2% | [3] 0.8% | [4] -4.3% | [5] 1.4% | [6] -3.05%

O=C(NCC1CC1)NC(=O)c1ccccc1F
inactive: [1] -4.3% | [2] -34.6% | [3] -14.3% | [4] 16.6% | [5] -10.6% | [6] -16.9%

CCn1nc(C)c2c1C(=O)NCC(=O)N2
inactive: [1] -34.1% | [2] -44.6% | [3] -26.9% | [4] -10.4% | [5] -17.6% | [6] -2.3%

N#CC1C(=O)NC(=O)C(C#N)C1c1ccc(Cl)cc1Cl (stereo unspecified)
inactive: [1] 38.9% | [2] 10.1% | [3] 32.6% | [4] 22.1% | [5] -3.55% | [6] 19.9%

c1ccc2c(c1)Cc1ccccc1-2
inactive: [1] 1.5% | [2] -17.2% | [3] -10.6% | [4] -19.5% | [5] -20.9% | [6] -19.1%
